# A selection: hits, their analogues and other compounds. The true share with any hit is near 2.3%.
# TMEM16A act: TMEM16A chloride channel activators or potentiators, primary screen, cell-based, HTS; Anoctamin-1 (Mus musculus), Q8BHY3; HEK293 TMEM16A/YFP-H148Q/I152L, iodide quench fluorescence; hits give low values; B-score at 10 µM; actives 0.3% (n = 340,000); AID 623877, 2012;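 active means fluorescence-ratio B-score plate-corrected deviation score at least 3 library SD below zero, with starting fluorescence score within 5 deviations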;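 further: channel opened by trigger with iodide after compound preincubation; score built on the fluorescence ratio of max minus min over baseline; more negative score means more quench and so TMEM16A activation or potentiation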
# CHT PAM: CHT positive allosteric modulators, primary screen, cell-based, membrane potential dye, choline EC20. High affinity choline transporter 1 (Homo sapiens), Q9GZV3. CHT-expressing cells; hits give high values; LV-AA mutant CHT in HEK293 cells. B-score at 10 µM. actives 0.49% (n = 310,000);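 active means initial fluorescence not abnormally high and integrated response B-score, plate-corrected, over 3 SD above library mean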
# CHT inh: inhibitors of human choline transporter CHT; High affinity choline transporter 1 (Homo sapiens), Q9GZV3; CHT-expressing cells, membrane potential dye, choline response; hits give low values; B-score at 10 µM; actives 0.86% (n = 310,000);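 active means B-score over 3 SD under the library average, and starting fluorescence ratio not unusually high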;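 further: choline stimulus applied at its EC90 after an EC20 pre-addition; B-score computed on integrated fluorescence ratio after choline addition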
# ANO1 block: TMEM16A chloride channel inhibitors, primary screen, cell-based, HTS | HEK293 TMEM16A/YFP iodide influx fluorescence, ionomycin | normalized B-score (activity score, 25-100; higher = stronger inhibition) at 10 µM | actives 1.2% (n = 310,000) | AID 588511, 2011;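 active means ratio plate-corrected score three or more library SD toward inhibition, starting fluorescence score within five deviations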;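 further: score derived from kinetic fluorescence span divided by baseline fluorescence per well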
# TMEM16A reconf: TMEM16A chloride channel inhibitors, confirmation, cell-based, re-confirmation. shares compounds with ANO1 block. AID 652189, 2013. HEK293 TMEM16A/YFP-H148Q, iodide quench fluorescence; ionomycin added to raise cell calcium. actives 39% (n = 2,300). inhibition, % at 10 µM;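 active means mean duplicate percent inhibition, scaled so buffer wells are 0 and the reference blocker 100, over three buffer SD above buffer mean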
# TMEM16A Ca cntr: calcium mobilization in TMEM16A/YFP HEK293 cells, confirmation, counter-screen for TMEM16A inhibitor project | shares compounds with ANO1 block | Fluo4 calcium mobilization | calcium response (% of ionomycin), % at 10 µM | actives 2% (n = 2,300) | AID 652231, 2013;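 active means duplicate-averaged calcium signal over 20% of the ionomycin maximum, relative to buffer baseline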;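 further: each well's signal is peak minus trough fluorescence divided by its pre-addition baseline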
# YFP-HEK293 quench: iodide YFP quench changes in parental YFP-HEK293, counter-screen for TMEM16A inhibitor project, cell-based | ionomycin | 2,300 tested, under 10 active | shares compounds with ANO1 block | YFP ratio F(max-min)/F0 at 10 µM;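 active means yellow fluorescent protein signal ratio exceeding the buffer control mean by over 5 SD of those controls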;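 further: ratio is mean of duplicate wells from kinetic YFP trace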
# ClC-1 rat inh: ClC-1 chloride channel inhibition, selectivity assay for TMEM16A inhibitor project, cell-based, voltage-dependent ClC-1 | shares compounds with ANO1 block | CHO ClC-1-YFP, iodide influx fluorescence quench; iodide control reads 0, buffer control 100 | ratio percent, % at 10 µM | 2,300 tested, under 10 active;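 active means duplicate-mean ratio percent above the mean of iodide-only control wells, which defines zero, plus 5 of their SD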;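 further: higher percent means stronger block of ClC-1 iodide influx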
# Target sequence (P35524 whole entry, looked up): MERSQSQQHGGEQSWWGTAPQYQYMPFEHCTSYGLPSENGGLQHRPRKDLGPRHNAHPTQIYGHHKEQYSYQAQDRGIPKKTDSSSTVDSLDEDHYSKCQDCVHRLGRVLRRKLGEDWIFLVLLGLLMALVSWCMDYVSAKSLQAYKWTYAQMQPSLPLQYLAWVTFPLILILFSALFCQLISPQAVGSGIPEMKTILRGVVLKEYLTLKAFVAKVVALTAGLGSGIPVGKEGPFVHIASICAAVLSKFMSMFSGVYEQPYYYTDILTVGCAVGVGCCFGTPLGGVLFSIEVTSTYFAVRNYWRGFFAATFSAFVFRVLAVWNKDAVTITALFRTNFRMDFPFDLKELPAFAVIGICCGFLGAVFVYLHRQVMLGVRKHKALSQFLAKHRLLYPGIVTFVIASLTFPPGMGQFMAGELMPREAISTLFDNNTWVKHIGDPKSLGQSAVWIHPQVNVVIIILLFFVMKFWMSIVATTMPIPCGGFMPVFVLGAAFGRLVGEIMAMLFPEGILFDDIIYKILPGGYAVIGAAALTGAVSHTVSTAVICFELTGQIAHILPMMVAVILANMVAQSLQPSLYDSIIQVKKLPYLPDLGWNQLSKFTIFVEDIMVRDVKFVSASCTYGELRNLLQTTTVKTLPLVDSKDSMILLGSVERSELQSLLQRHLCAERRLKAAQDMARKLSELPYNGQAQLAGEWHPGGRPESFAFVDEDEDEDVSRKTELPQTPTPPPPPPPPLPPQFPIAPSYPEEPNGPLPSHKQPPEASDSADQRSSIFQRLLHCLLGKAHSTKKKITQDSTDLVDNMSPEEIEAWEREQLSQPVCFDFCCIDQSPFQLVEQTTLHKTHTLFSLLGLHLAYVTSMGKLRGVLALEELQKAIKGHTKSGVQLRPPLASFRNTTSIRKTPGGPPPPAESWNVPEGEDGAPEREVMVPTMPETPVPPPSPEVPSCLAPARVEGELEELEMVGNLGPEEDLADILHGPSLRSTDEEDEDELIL
# Hits are given with their value; – = inactive; · = no result shown.
SMILES,TMEM16A act,CHT PAM,CHT inh,ANO1 block,TMEM16A reconf,TMEM16A Ca cntr,YFP-HEK293 quench,ClC-1 rat inh
O=C(/C=C/c1ccc(-c2ccccc2[N+](=O)[O-])o1)c1ccccc1,–,–,–,–,·,·,·,·
Cc1ccc(-c2noc(Cn3nc(C(=O)O)c4ccccc4c3=O)n2)cc1,–,–,–,–,·,·,·,·
Cc1ccc(S(=O)(=O)N2[C@@H](c3ccccc3F)C(C(=O)O)=CC[C@H]2c2cccc(C)c2)cc1,–,–,–,–,·,·,·,·
Cc1oc(-c2ccc(F)cc2)nc1CN(Cc1ccccn1)CC1CCCO1 (stereo unspecified),–,–,–,–,·,·,·,·
CC(OC(=O)c1ccc(NC(=O)CC#N)cc1)C(=O)Nc1nc(-c2ccccc2)cs1 (stereo unspecified),–,–,–,100,22%,–,–,–
CC(C(=O)O)c1ccc2c(c1)[nH]c1ccc(Cl)cc12 (stereo unspecified),–,–,–,25,–,–,–,–
O=C(Nc1ccc2oc(-c3ccccc3F)nc2c1)c1ccc2c(c1)OCCO2,–,–,–,100,17.0%,–,–,–
CCOC(=O)CSc1cc(CS(=O)(=O)c2ccccc2)nc(-c2ccccc2)n1,–,–,–,–,·,·,·,·
CCc1nnc(NC(=O)C2Cc3ccccc3CN2S(=O)(=O)c2c(C)c(C)cc(C)c2C)s1 (stereo unspecified),–,–,–,25,–,–,–,–
c1coc(CNc2nc3nonc3nc2NCc2ccco2)c1,–,–,–,25,–,–,–,–
O=C(Nc1ccsc1C(=O)O)c1cccc(Oc2ccccc2)c1,–,–,–,100,52%,–,–,–
C=CCn1c(C)cc(C(=O)CSc2nc3ccccc3[nH]2)c1C,–,–,–,25,43%,–,–,–
O=C(Nc1nc(-c2ccc(F)cc2)cs1)C1CCN(C(=O)c2ccc(F)cc2)CC1,–,–,–,25,18.5%,–,–,–
CC(c1ccccn1)N(CCN(C)C)C(=S)Nc1cccc(F)c1 (stereo unspecified),–,–,–,–,·,·,·,·
C=CCn1c(SCC(=O)c2cccs2)nc2sc(CC)cc2c1=O,–,–,–,100,64.5%,–,–,–
O=S(=O)(c1ccc(C2CCCCC2)cc1)N1CCCC1,–,–,–,25,–,–,–,–
O=S(=O)(Nc1ccc(Cl)cc1)c1ccc2c(c1)CCO2,–,–,–,25,–,–,–,–
COc1ccc(Nc2ccc(C(=O)O)cc2[N+](=O)[O-])cc1,–,–,–,–,·,·,·,·
Cc1c(Cl)ccc2sc(N3CCN(C(=O)C4=COCCO4)CC3)nc12,–,–,–,25,43.5%,–,–,–
COc1cccc(OCC(=O)NNC(=O)c2ccc3ccccc3c2)c1,–,–,–,–,·,·,·,·
CC(C)(C)c1ccc(NC(=O)COC(=O)CCN2C(=O)c3cccc([N+](=O)[O-])c3C2=O)cc1,–,–,–,–,·,·,·,·
O=S(=O)(NC1CCCCC1Nc1ccc(Cl)cc1)c1ccccc1 (stereo unspecified),–,–,–,25,–,–,–,–
C=CCN1CC(O)=C(c2nc3ccccc3[nH]2)C1=N,–,–,–,–,·,·,·,·
CCOc1ccccc1N1CCN(C(=O)CC(C)(C)C)CC1,–,–,–,–,·,·,·,·
Cc1cc(S(=O)(=O)Nc2ccc3cn[nH]c3c2)c(C)cc1Cl,–,–,–,25,16%,–,–,–
SMILES,TMEM16A act,CHT PAM,CHT inh,ANO1 block,TMEM16A reconf,TMEM16A Ca cntr,YFP-HEK293 quench,ClC-1 rat inh
COC(=O)c1ccc(C)c(NC(=O)c2ccc(CN3CCc4ccccc4C3)cc2)c1,–,–,–,–,·,·,·,·
CC1=CC(=O)c2ccccc2C1=O,–,–,–,–,·,·,·,·
COc1ccccc1NC(=O)Cc1ccc(-c2ccccc2)cc1,–,–,–,25,–,–,–,–
O=c1cc(C(F)(F)F)[nH]c2ccc(C(F)(F)F)cc12,–,–,–,100,34%,–,–,–
Cc1ccc(C)c(S(=O)(=O)C(C#N)c2nc3ccccc3nc2N2CCCC2)c1 (stereo unspecified),–,–,–,–,–,–,–,–
COc1ccc(OC2C(=O)N(Cc3ccc4c(c3)OCO4)C2c2cccs2)cc1 (stereo unspecified),–,–,–,100,28%,–,–,–
CCOc1ccc(Br)cc1S(=O)(=O)N1CC(C)OC(C)C1 (stereo unspecified),–,–,–,100,–,–,–,–
COC(=O)CCCNC(=O)c1ccc(OC2CCN(CCc3ccccc3)CC2)cc1,–,–,–,–,·,·,·,·
CCC(=O)Nc1nc(-c2ccc3c(c2)CC(C)N3S(C)(=O)=O)cs1 (stereo unspecified),–,–,–,–,·,·,·,·
CN(C)C(CNC(=O)c1ccco1)c1cccs1 (stereo unspecified),–,–,–,–,·,·,·,·
O=C1OC(c2ccccc2)=N/C1=C/c1cccc(OC(=O)c2cccs2)c1,–,–,–,25,–,–,–,–
CCOC(=O)c1ccccc1NS(=O)(=O)c1ccc(OCC)cc1,–,–,–,25,–,–,–,–
Cc1cc(C(=O)OC(C)C(=O)Nc2nc(-c3ccccc3)cs2)c(C)o1 (stereo unspecified),–,–,–,25,–,–,–,–
COc1ccc(C)cc1NC(=O)CCCN1C(=O)C(c2ccccc2)Oc2cccnc21 (stereo unspecified),–,–,–,–,·,·,·,·
CC1CCCN(C(=O)CNS(=O)(=O)c2cccs2)C1 (stereo unspecified),–,–,–,–,·,·,·,·
C=CCc1cc(Cl)ccc1OCCCn1ccnc1,–,–,–,–,·,·,·,·
COc1cccc(N2CCN(CC(=O)NC3=Nc4ccccc4N=C(C)C3c3ccccc3)CC2)c1 (stereo unspecified),–,–,–,–,·,·,·,·
CC(=O)c1ccc(NS(=O)(=O)c2ccc(CC(C)C)cc2)cc1,–,–,–,100,54%,–,–,–
COc1ccc2oc(C(=O)N(Cc3ccco3)Cc3cccs3)c(C)c2c1,–,–,–,–,·,·,·,·
COC(=O)c1[nH]c2ccc(C)cc2c1NC(=O)CN1CCN(c2ccccc2)CC1,–,–,–,100,20%,–,–,–

# Screens deposited in PubChem by Johns Hopkins Ion Channel Center.
